# From PubChem BioAssay (NCATS)
# Inconclusive results are not listed. A number with no mark means an inactive call. Active and inactive are the calls of the source. Calls come from the whole dose curve; as a rule, active = well fitted curve in the direction sought with a large enough effect; inconclusive = small, poorly fitted or top-dose-only effect, or another doubt; inactive = no such curve, though single readings can be large; an effect the other way counts as inactive or inconclusive.
# Assays:
# HEK293 = test: Cytotoxic Profiling of Annotated Libraries Using Quantitative High-Throughput Screening (AID 1296008); settings: Five cell lines viability, CellTiter-Glo ATP luminescence, 48-72 h; max response: hits give low values; note: nearly all actives have a fitted effect of over 60% in size
# Outline: (§1)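 Compounds were pin-transferred onto cells and incubated 48 or 72 hr at 37 degree Celsius, 95% humidity. CellTiter-Glo was added, plates sat 10 min at room temperature, then ATP-coupled luminescence was imaged as the viability read-out.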
# KB-3-1 = test: as above; settings: Five cell lines viability, CellTiter-Glo ATP luminescence, 48-72 h; max response: hits give low values
# Outline: as §1
# CASKI = test: Primary qHTS to identify gynecologic anti-cancer compounds using libraries of approved drugs and bioactive compounds (AID 1345084); settings: Gynecologic cancer cell panel viability, ATPlite luminescence, 48 h; series mostly up to 57.5 µM; note: nearly all actives have a fitted effect of over 55% in size
# Outline: (§2)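 Cells, 1,000 per well, were allowed to settle for 16 h at 37 C before compound addition. Five concentrations were tested for 48 h, and viability was read by ATPlite luminescence after 15 min at room temperature.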
# HeLa = test: as above; settings: Gynecologic cancer cell panel viability, ATPlite luminescence, 48 h; series mostly up to 57.5 µM
# Outline: as §2
# C33A = test: as above; settings: Gynecologic cancer cell panel viability, ATPlite luminescence, 48 h; series mostly up to 57.5 µM
# Outline: as §2
# Hek293T = test: as above; settings: Gynecologic cancer cell panel viability, ATPlite luminescence, 48 h, control line for the selectivity index; series mostly up to 57.5 µM
# Outline: as §2
# CAOV3 = test: as above; settings: Gynecologic cancer cell panel viability, ATPlite luminescence, 48 h; series mostly up to 57.5 µM
# Outline: as §2
# Es-2 = test: as above; settings: Gynecologic cancer cell panel viability, ATPlite luminescence, 48 h; series mostly up to 57.5 µM
# Outline: as §2
# JEG-3 = test: as above; settings: Gynecologic cancer cell panel viability, ATPlite luminescence, 48 h; series mostly up to 57.5 µM
# Outline: as §2
# HaCat = test: Cytotoxic Profiling of Annotated Libraries Using Quantitative High-Throughput Screening (AID 1296008); settings: Five cell lines viability, CellTiter-Glo ATP luminescence, 48-72 h; max response: hits give low values; note: nearly all actives have a fitted effect of over 60% in size
# Outline: as §1
# NIH3T3 = test: as above; settings: Five cell lines viability, CellTiter-Glo ATP luminescence, 48-72 h; max response: hits give low values
# Outline: as §1
# % is set by controls: 0 for no effect and ±100 for the full control effect; potency is the fitted concentration of half-maximal effect.
compound,measurement,setting,value
Cn1cncc1C(N)(c1ccc(Cl)cc1)c1ccc2c(c1)c(-c1cccc(Cl)c1)cc(=O)n2C (stereo not given),Potency,HEK293,0.259 µM (active)
same,Potency,KB-3-1,16.4 µM (active)
same,Potency,CASKI,inactive
same,Potency,HeLa,inactive
Cc1ccccc1-n1c([C@H](C)Nc2nc(N)nc3nc[nH]c23)nc2cccc(C)c2c1=O,Potency,HEK293,16.4 µM (active)
same,max response,KB-3-1,-12.5%
same,Potency,C33A,inactive
same,Potency,CASKI,31.6 µM (active)
same,Potency,Hek293T,inactive
CNC12CC3C[C@@](C)(C1)C[C@](C)(C3)C2,max response,HEK293,-16.8%
same,outcome,KB-3-1,inactive
same,Potency,C33A,inactive
same,Potency,CAOV3,inactive
same,Potency,CASKI,inactive
same,Potency,Es-2,inactive
same,Potency,HeLa,inactive
same,Potency,Hek293T,inactive
same,Potency,JEG-3,inactive
CN(C)c1nc(NC2CCC(NC(=O)c3ccc(F)c(F)c3)CC2)nc2ccccc12 (stereo not given),Potency,HEK293,16.4 µM (active)
same,Potency,KB-3-1,23.1 µM (active)
same,Potency,CASKI,inactive
same,Potency,Hek293T,28.2 µM (active)
Nc1nc(Nc2ccc(S(N)(=O)=O)cc2)n(C(=S)Nc2c(F)cccc2F)n1,Potency,HEK293,8.2 µM (active)
same,Potency,KB-3-1,1.3 µM (active)
same,Potency,C33A,inactive
same,Potency,CAOV3,inactive
same,Potency,CASKI,inactive
same,Potency,Es-2,inactive
same,Potency,HeLa,15.8 µM (active)
same,Potency,JEG-3,inactive
CC1(C)CC[C@]23CO[C@@]4(CCC5[C@@]6(C)CC[C@H](O[C@@H]7OC[C@H](O[C@@H]8O[C@H](CO)[C@@H](O)[C@H](O)[C@H]8O)[C@H](O)[C@H]7O[C@@H]7O[C@H](CO)[C@@H](O[C@@H]8O[C@H](CO)[C@@H](O)[C@H](O)[C@H]8O)[C@H](O)[C@H]7O)[C@@](C)(CO)C6CC[C@@]5(C)[C@]4(C)C[C@H]2OC2OCC(O)C(O)C2O)C3C1 (stereo not given in full),Potency,HEK293,2.45 µM (active)
same,max response,KB-3-1,-11.5%
same,"activity change, negative = cytotoxicity",C33A,-28.5% [at 6.55 µM]
same,"activity change, negative = cytotoxicity",HeLa,-27.3% [at 6.55 µM]
Cc1ccc(NC(=O)c2ccc(CN3CC[C@H](N(C)C)C3)c(C(F)(F)F)c2)cc1Nc1nccc(-c2cncnc2)n1,Potency,HEK293,5.63 µM (active)
same,max response,KB-3-1,-1.65%
same,Potency,C33A,inactive
same,Potency,CAOV3,inactive
same,Potency,HeLa,inactive
same,Potency,Hek293T,inactive
same,Potency,JEG-3,inactive
CC1(C)CC(NC(=O)C(=O)Nc2ccc(Br)cc2)CC(C)(C)N1,Potency,HEK293,4.11 µM (active)
same,Potency,KB-3-1,4.61 µM (active)
same,Potency,C33A,inactive
same,Potency,CAOV3,inactive
same,Potency,HeLa,14.1 µM (active)
same,Potency,JEG-3,inactive
CC(O)c1cc(C(=O)N[C@@H](C)Cn2ccc(-c3ccc(C#N)c(Cl)c3)n2)n[nH]1 (stereo not given in full),Potency,HEK293,18.4 µM (active)
same,max response,KB-3-1,-27.8%
same,Potency,CAOV3,inactive
COc1cc2ncnc(N3CCC(Oc4cnc5ccccc5n4)C3)c2cc1OC (stereo not given),Potency,HEK293,0.366 µM (active)
same,Potency,KB-3-1,1.03 µM (active)
same,Potency,CASKI,7.08 µM (active)
same,Potency,Es-2,3.98 µM (active)
same,Potency,HeLa,1.78 µM (active)
same,Potency,Hek293T,3.55 µM (active)
O=C(c1ccccc1)c1ccc2nc(NC(=O)c3csc(C4CCN(c5ncnc6ccsc56)CC4)n3)[nH]c2c1,Potency,HEK293,5.17 µM (active)
same,Potency,KB-3-1,8.2 µM (active)
same,Potency,C33A,15.8 µM (active)
same,Potency,Hek293T,8.91 µM (active)
same,Potency,JEG-3,inactive
C=C1C(=O)O[C@@H]2[C@H]1CCC(C)=C1CCC(=O)O[C@]12C,Potency,HEK293,14.6 µM (active)
same,max response,KB-3-1,-23.5%
same,Potency,CASKI,inactive
same,Potency,HeLa,inactive
c1cc(Nc2cc(C3CC3)[nH]n2)nc(Nc2ccc3nc[nH]c3c2)n1,Potency,HEK293,1.16 µM (active)
same,Potency,KB-3-1,1.3 µM (active)
same,Potency,CASKI,1.78 µM (active)
same,Potency,Es-2,12.6 µM (active)
same,Potency,JEG-3,inactive
CCCN1CCC(c2cccc(S(C)(=O)=O)c2)CC1,max response,HEK293,-1.41%
same,max response,KB-3-1,-3.93%
same,Potency,C33A,inactive
same,Potency,Es-2,inactive
same,Potency,HeLa,inactive
same,Potency,Hek293T,inactive
CNC(=O)c1ccccc1Nc1nc(Nc2ccc3c(c2OC)CCC[C@@H](N2CCN(CCO)CC2)C3)ncc1Cl,Potency,HEK293,5.8 µM (active)
same,Potency,KB-3-1,13 µM (active)
same,Potency,CASKI,12.6 µM (active)
CC(C)[C@@](C)(O)[C@@H]1CN(c2nc(-c3[nH]nc4ncccc34)c(F)cc2Cl)CCN1,Potency,HEK293,13 µM (active)
same,Potency,KB-3-1,20.6 µM (active)
same,Potency,CASKI,inactive
same,Potency,Es-2,inactive
same,Potency,HeLa,inactive
same,Potency,Hek293T,inactive
same,Potency,JEG-3,25.1 µM (active)
CN(C)c1ccc2c(c1)OC(N)=C(C#N)C2c1cccc(C(F)(F)F)c1 (stereo not given),Potency,HEK293,0.184 µM (active)
same,Potency,KB-3-1,0.291 µM (active)
same,Potency,C33A,0.631 µM (active)
same,Potency,Es-2,1 µM (active)
same,Potency,HeLa,0.501 µM (active)
same,Potency,JEG-3,0.282 µM (active)
O=C(NCc1cccc(O)c1)Nc1nc(-c2ccncc2)cs1,max response,HEK293,-21.2%
same,max response,KB-3-1,-3.25%
same,Potency,C33A,inactive
same,Potency,CAOV3,inactive
same,Potency,CASKI,inactive
same,Potency,Es-2,inactive
same,Potency,Hek293T,inactive
same,Potency,JEG-3,inactive
CNC(=O)c1ccccc1Nc1cc(Nc2ccc(N3CCOCC3)cc2OC)ncc1C(F)(F)F,Potency,HEK293,6.51 µM (active)
same,max response,KB-3-1,-12.1%
same,Potency,C33A,inactive
same,Potency,CAOV3,inactive
same,Potency,CASKI,inactive
same,Potency,Es-2,inactive
same,Potency,Hek293T,inactive
same,Potency,JEG-3,inactive
COC(=O)N[C@@H](C)CNc1nccc(-c2cn(C(C)C)nc2-c2cc(Cl)cc(NS(C)(=O)=O)c2F)n1,Potency,HEK293,11.6 µM (active)
same,max response,KB-3-1,-3.34%
same,Potency,C33A,inactive
same,Potency,CAOV3,inactive
same,Potency,CASKI,inactive
same,Potency,HeLa,inactive
same,Potency,Hek293T,inactive
COc1ccc(CC2C(=O)NC(C)C(=O)N(C)C3Cc4ccc(cc4)Oc4cc(ccc4OC4OC(CO)C(O)C(O)C4O)CC(C(=O)NC(C)C(=O)NC(C)C(=O)N2C)N(C)C3=O)cc1 (stereo not given),Potency,HEK293,0.0551 µM (active)
same,Potency,KB-3-1,0.138 µM (active)
same,Potency,CASKI,0.631 µM (active)
same,Potency,Es-2,0.398 µM (active)
same,Potency,HeLa,2 µM (active)
same,Potency,Hek293T,0.158 µM (active)
CC(C)(C#N)c1ccc(N2C(=O)OCc3cnc4ccc(-c5cnc6ccccc6c5)cc4c32)cc1,Potency,HEK293,7.31 µM (active)
same,Potency,KB-3-1,6.51 µM (active)
same,Potency,Hek293T,12.6 µM (active)
same,Potency,JEG-3,inactive
O=C(Nc1ccc(Cl)cc1F)c1ccccc1O,Potency,HEK293,16.4 µM (active)
same,Potency,KB-3-1,13 µM (active)
same,Potency,C33A,14.1 µM (active)
same,Potency,Es-2,15.8 µM (active)
same,Potency,Hek293T,17.8 µM (active)
same,Potency,JEG-3,inactive
CCC(C)C(=O)OC1CC(O)C23C4OCC5(C(O)CC2C1(C)C(O)O4)C3C(=O)CC1(C)C(c2ccoc2)CC2OC215 (stereo not given),Potency,HEK293,2.52 µM (active)
same,Potency,KB-3-1,1.78 µM (active)
same,Potency,CASKI,inactive
same,Potency,Hek293T,10 µM (active)
same,Potency,JEG-3,inactive
CC1(C)CC(=O)C2=C(C1)NC(=S)NC2c1cccc(O)c1 (stereo not given),Potency,HEK293,1.16 µM (active)
same,Potency,KB-3-1,0.82 µM (active)
same,Potency,CAOV3,3.55 µM (active)
same,Potency,HeLa,7.94 µM (active)
CCS(=O)(=O)N1CCN(c2ccc(Nc3ncc(C(N)=O)c(NC4CC4)n3)cc2)CC1,Potency,HEK293,7.31 µM (active)
same,Potency,KB-3-1,5.17 µM (active)
same,Potency,JEG-3,inactive
Cc1c(NC(=O)c2cc(C(N)=O)nc3cc(F)ccc23)c(C(F)(F)F)nn1Cc1ccc(C#N)cc1,Potency,HEK293,0.0862 µM (active)
same,max response,KB-3-1,4.52%
same,Potency,C33A,inactive
same,Potency,CAOV3,inactive
same,Potency,CASKI,inactive
same,Potency,Es-2,inactive
same,Potency,Hek293T,inactive
same,Potency,JEG-3,inactive
N#Cc1ccc(-c2cnc3[nH]cc(NC(=O)c4cccnc4)c3c2)cc1,Potency,HEK293,8.2 µM (active)
same,max response,KB-3-1,-24.8%
same,Potency,C33A,inactive
same,Potency,CAOV3,inactive
same,Potency,CASKI,inactive
same,Potency,Hek293T,inactive
same,Potency,JEG-3,inactive
O=C(c1cccc(Cl)c1F)N1CCN(Cc2cccc(Nc3nccs3)n2)CC1,Potency,HEK293,1.03 µM (active)
same,Potency,KB-3-1,1.16 µM (active)
same,Potency,C33A,inactive
same,Potency,Es-2,inactive
same,Potency,HeLa,1 µM (active)
same,Potency,JEG-3,inactive
COc1cc2c(NC3CCN(CC4CCCCC4)CC3)nc(N3CCCN(C(C)C)CC3)nc2cc1OCCCN1CCCCC1,Potency,HEK293,3.26 µM (active)
same,Potency,KB-3-1,3.66 µM (active)
same,Potency,C33A,14.1 µM (active)
same,Potency,CAOV3,3.98 µM (active)
same,Potency,Es-2,3.98 µM (active)
same,Potency,Hek293T,20 µM (active)
same,Potency,JEG-3,5.62 µM (active)
CC(C)=CC/C=C(\C)[C@H]1CC[C@]2(C)[C@@H]1[C@H](O)C[C@@H]1[C@@]3(C)CC[C@H](O)C(C)(C)[C@@H]3[C@@H](O[C@@H]3O[C@H](CO)[C@@H](O)[C@H](O)[C@H]3O)C[C@]12C,max response,HaCat,4.08%
same,outcome,KB-3-1,inactive
same,max response,NIH3T3,-21.6%
same,Potency,C33A,inactive
same,Potency,CASKI,inactive
same,Potency,Es-2,inactive
same,Potency,HeLa,inactive
same,Potency,Hek293T,inactive
same,Potency,JEG-3,inactive
